{"source": "PubChem BioAssay AID1851", "about": "(National Center for Advancing Translational Sciences (NCATS), 2009)", "note": "The campaign covered roughly 16,000 compounds. About 2,600 (16%) were called active. Roughly 20% stayed inconclusive and do not appear here. Calls come from the whole dose curve; as a rule, active = well fitted curve in the direction sought with a large enough effect; inconclusive = small, poorly fitted or top-dose-only effect, or effect the other way; inactive = no such curve, though single readings can be large or run the other way. The list is a sample of the results. % is set by controls: 0 for no effect and ±100 for the full control effect.", "data": [{"biological_target": "Cytochrome P450 2D6 (Homo sapiens) (UniProt P10635)", "sequence (P10635 whole entry, looked up)": "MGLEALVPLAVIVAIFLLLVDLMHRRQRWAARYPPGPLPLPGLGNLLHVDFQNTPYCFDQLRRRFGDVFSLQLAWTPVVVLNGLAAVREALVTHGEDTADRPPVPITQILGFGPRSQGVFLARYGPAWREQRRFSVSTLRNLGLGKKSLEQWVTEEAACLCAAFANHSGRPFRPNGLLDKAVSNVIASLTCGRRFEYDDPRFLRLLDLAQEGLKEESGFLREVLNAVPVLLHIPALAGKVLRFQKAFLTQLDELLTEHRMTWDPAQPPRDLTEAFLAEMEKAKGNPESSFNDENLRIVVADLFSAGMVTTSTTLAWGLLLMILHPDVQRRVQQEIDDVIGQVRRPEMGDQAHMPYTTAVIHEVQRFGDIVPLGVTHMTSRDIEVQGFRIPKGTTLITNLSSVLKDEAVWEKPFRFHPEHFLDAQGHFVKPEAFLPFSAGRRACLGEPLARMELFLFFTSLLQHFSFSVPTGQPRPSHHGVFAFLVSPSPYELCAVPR", "assay": "Cytochrome panel assay with activity outcomes", "conditions": "recombinant CYP, pro-luciferin dealkylation, luminescence, p450-cyp2d6; series mostly up to 57.1 µM", "values": [{"smiles": "O=c1c(-c2ccc(F)cc2)nc2cnc(Nc3ccccc3)nc2n1Cc1cccs1", "AC50": "inactive"}, {"smiles": "CCCCCNCc1cccc(Br)c1", "AC50": "2 µM (active)"}, {"smiles": "CCOC(=O)CCCNC(=O)CCCNC(=O)C(c1ccccc1)c1ccccc1", "AC50": "0.891 µM (active)"}, {"smiles": "CCN(CC)c1ccc(NC(=O)c2cccnc2)c(C)c1", "AC50": "inactive"}, {"smiles": "COc1cccc(-c2nc(NC3CCNCC3)c3ccccc3n2)c1", "AC50": "inactive"}, {"smiles": "CC(=O)c1nnn(-c2nc(N)nc(N(c3ccccc3)c3ccccc3)n2)c1C", "AC50": "inactive"}, {"smiles": "CCc1ccc(OCC(=O)Nc2ccc(-c3nc4ccccc4o3)c(O)c2)cc1", "AC50": "inactive"}, {"smiles": "Cc1cc(OC(=O)c2ccccc2Cl)cc(=O)n1C", "AC50": "inactive"}, {"smiles": "CCNc1ncc2nc(-c3cn(C)c4ccccc34)c(=O)n(Cc3cccc(OC)c3)c2n1", "AC50": "inactive"}, {"smiles": "O=C(c1ccco1)N1CCN(c2cc(=O)n(C3CCCCC3)c(=O)[nH]2)CC1", "AC50": "inactive"}, {"smiles": "CN(C)C(=O)c1ccc(-c2cncnc2N2CCNCC2)cc1", "AC50": "7.94 µM (active)"}, {"smiles": "N[C@@H](C(=O)O)c1ccc(C(=O)O)c(O)c1", "AC50": "inactive"}, {"smiles": "Cc1nn2c(NCC(C)C)c3c(nc2c1-c1ccccc1)CCC3", "AC50": "inactive"}, {"smiles": "CNC(=O)c1sc(-c2cccnc2)nc1C", "AC50": "inactive"}, {"smiles": "COC(=O)Cn1c(=O)c2c(nc(Br)n2Cc2ccccc2Cl)n(C)c1=O", "AC50": "inactive"}, {"smiles": "Cc1ccc(C(=O)NC2CCCCCC2)cc1N1CCCC1=O", "AC50": "inactive"}, {"smiles": "O=c1c(-c2ccccc2)nc2cnc(N3CCOCC3)nc2n1C[C@H]1CCCO1", "AC50": "inactive"}, {"smiles": "O=c1c2ccccc2nc2n1C(CSc1ccc(F)cc1)CN2", "note": "(stereo not drawn)", "AC50": "inactive"}, {"smiles": "Cc1ccc(NC(=O)CC2CS(=O)(=O)CC2CC(=O)Nc2ccc(C)c(C)c2)cc1C", "note": "(stereo not drawn)", "AC50": "inactive"}, {"smiles": "CC(C)OC(=O)C(CC(=O)O)N1CCOCC1", "note": "(stereo not drawn)", "AC50": "inactive"}, {"smiles": "Cc1ccc(S(=O)(=O)N[C@H](CN)C(=O)O)cc1", "activity, negative = inhibition": "3.02% [at 11.4 µM] (inactive)"}, {"smiles": "Cn1c(=O)c2[nH]c(CCS)nc2n(C)c1=O", "activity, negative = inhibition": "4.9% [at 11.4 µM] (inactive)"}, {"smiles": "CCc1ccc(CSc2nccn2-c2ccccc2)cc1", "AC50": "17.8 µM (active)"}, {"smiles": "O=C(CSC1=NCCN1)Nc1ccccc1", "AC50": "1.58 µM (active)"}, {"smiles": "CS(=O)(=O)N1CCC[C@@]2(CCN(C(=O)Nc3cccc(C#N)c3)C2)C1", "AC50": "inactive"}, {"smiles": "COc1ccc(OCc2nnc(SCC(=O)N3c4ccccc4Sc4ccc(Cl)cc43)o2)cc1", "AC50": "inactive"}, {"smiles": "Cc1ccc2cc(C)c3nnc(SCC(=O)NCc4ccco4)n3c2c1", "AC50": "inactive"}, {"smiles": "O=C(Nc1cccc(F)c1)N1CC2(CCN(C(=O)c3cc(C(F)(F)F)cc(C(F)(F)F)c3)CC2)C1", "AC50": "inactive"}, {"smiles": "COc1ccc(-c2nc(-c3ccccc3)c(-c3cc([N+](=O)[O-])ccc3C)[nH]2)cc1O", "AC50": "28.2 µM (active)"}, {"smiles": "Cn1c(=O)c(-c2ccc(Cl)cc2)nc2cnc(Oc3cccc(Cl)c3)nc21", "AC50": "inactive"}, {"smiles": "O=C(O)c1ccccc1C(=O)Nc1cc2c(cc1Br)-c1ccccc1C2=O", "activity, negative = inhibition": "16.7% [at 11.4 µM] (inactive)"}, {"smiles": "O=[N+]([O-])c1cc(F)c(N2CCOCC2)cc1N1CCCCC1", "AC50": "10 µM (active)"}, {"smiles": "CC(O)CN(CCC(N)=O)CCC(N)=O", "note": "(stereo not drawn)", "AC50": "inactive"}, {"smiles": "CC(C)OCCCn1c(=S)[nH]c2ncccc2c1=O", "AC50": "inactive"}, {"smiles": "CN(C)Cc1ccccc1-c1cc(NC2CC2)ncn1", "AC50": "0.0398 µM (active)"}, {"smiles": "CC(C)CN1CCC2(CC1)CCN(C(=O)c1cccc(F)c1)CC2", "AC50": "5.01 µM (active)"}, {"smiles": "Cc1c(NCc2cc(Cl)ccc2O)c(=O)n(-c2ccccc2)n1C", "AC50": "6.31 µM (active)"}, {"smiles": "COc1ccc(-n2c(=O)c(-c3ccccc3)nc3cnc(N4CCOCC4)nc32)cc1", "AC50": "inactive"}, {"smiles": "Cc1cc(C)cc(Oc2nn[nH]n2)c1", "AC50": "inactive"}, {"smiles": "COc1ccc(C2/C(=C(/O)c3ccccc3)C(=O)C(=O)N2CC(C)O)c(OC)c1", "note": "(stereo not drawn)", "AC50": "inactive"}, {"smiles": "O=C(CCNC(=O)c1ccc(Br)o1)NCc1ccccn1", "AC50": "inactive"}, {"smiles": "CC(C)(C)N1C(=O)[C@H]2[C@H]3[C@H](O)[C@H](O)C/C(=N/NC(=O)OCc4ccccc4)[C@H]3CC[C@@H]2C1=O", "activity, negative = inhibition": "6.89% [at 11.4 µM] (inactive)"}, {"smiles": "Cn1ncc2c(Nc3cccc(Cl)c3)nc(Nc3cccc(Cl)c3)nc21", "activity, negative = inhibition": "16.7% [at 11.4 µM] (inactive)"}, {"smiles": "Cn1c(N)c(C(=O)CSc2ccc3c(c2)OCCO3)c(=O)n(C)c1=O", "AC50": "inactive"}, {"smiles": "Cc1ccccc1/C=N\\NC(=O)c1csnn1", "AC50": "inactive"}, {"smiles": "Cc1noc(C)c1-c1nccc(N2CCN(C)CC2)n1", "AC50": "inactive"}, {"smiles": "O=[N+]([O-])c1ccc(/C=N/n2c(COc3ccccc3)n[nH]c2=S)cc1", "AC50": "inactive"}, {"smiles": "CCOc1cc(CNc2ccc(OC)cc2)cc(Br)c1OCC(=O)NC(C)(C)C", "AC50": "inactive"}, {"smiles": "O=C(N/N=C/c1ccc(Sc2nc3ccccc3s2)c([N+](=O)[O-])c1)c1ccccn1", "AC50": "inactive"}, {"smiles": "COc1ccc([C@H]2Sc3ccccc3N(CCN(C)C)C(=O)[C@H]2OC(C)=O)cc1", "AC50": "inactive"}, {"smiles": "c1ccc(-c2ccc(C3=Nn4c(Cn5nnc6ccccc65)nnc4SC3)cc2)cc1", "AC50": "inactive"}, {"smiles": "CC1(C)OC[C@@H]2O[C@H](n3cnc4c(N)nc(Cl)nc43)[C@@H](OS(C)(=O)=O)[C@@H]2O1", "activity, negative = inhibition": "8.22% [at 11.4 µM] (inactive)"}, {"smiles": "CC(C)c1ccc(C2C(C#N)=C(N)N3C(=C2C#N)Sc2ccccc23)cc1", "note": "(stereo not drawn)", "AC50": "inactive"}, {"smiles": "O=C(CSc1ccccc1)Nc1ccc(NC(=O)c2ccco2)cc1", "AC50": "inactive"}, {"smiles": "COc1ccc(Nc2nnc(-c3ccc(N4CCOCC4)c([N+](=O)[O-])c3)c3ccccc23)cc1", "AC50": "inactive"}, {"smiles": "CC(NC(=O)Cn1cnc([N+](=O)[O-])n1)c1ccccc1", "note": "(stereo not drawn)", "AC50": "inactive"}, {"smiles": "O=C(O)[C@@H]1[C@@H](C(=O)NCc2ccccn2)[C@@H]2C=C[C@@H]1O2", "activity, negative = inhibition": "8.57% [at 11.4 µM] (inactive)"}, {"smiles": "COCCNC(=O)c1sc2nc(-c3ccccc3)cn2c1C", "AC50": "inactive"}, {"smiles": "CC(C)(C)CC(C)(C)c1cc(O)c(O)c(CN2CCCCC2)c1", "activity, negative = inhibition": "-16.1% [at 11.4 µM] (inactive)"}, {"smiles": "COc1cccc(-c2nnc3n2N=C(C(C)(C)C)CS3)c1", "AC50": "inactive"}, {"smiles": "COc1ccc(NC(=O)Cn2cccc2)c(OC)c1", "AC50": "inactive"}, {"smiles": "CC(=O)OC[C@@H]1O[C@H](C/C=N\\O[C@@H](C)c2cn([C@H]3COC[C@H]3O)nn2)C=C[C@@H]1OC(C)=O", "activity, negative = inhibition": "10.3% [at 11.4 µM] (inactive)"}, {"smiles": "COc1ccc2c(c1)C(=O)N(CCc1ccc(S(=O)(=O)NC(=O)NC3CCCCC3)cc1)C(=O)C2(C)C", "AC50": "inactive"}, {"smiles": "COc1cc(OC)c2nc(C)c3c(c2c1)N(c1ccc(O)cc1)CC3", "AC50": "3.16 µM (active)"}, {"smiles": "C[C@](N)(COP(=O)(O)O)C(=O)O", "AC50": "inactive"}, {"smiles": "CC(C)Nc1nc(Oc2ccc(Cl)cc2)cc(C(F)(F)F)n1", "AC50": "inactive"}, {"smiles": "O=C(CCl)Nc1ccc(Oc2cnc3ccccc3n2)cc1", "AC50": "inactive"}, {"smiles": "CCCCNC(=O)NS(=O)(=O)c1ccc(C(=O)OC(C)C)o1", "AC50": "inactive"}, {"smiles": "O=C(C1CCCCC1)N1CC(=O)N2CCc3ccccc3[C@@H]2C1", "AC50": "inactive"}, {"smiles": "Nc1ccc(-c2ccc(Nc3cc(S(=O)(=O)O)c(N)c4c3C(=O)c3ccccc3C4=O)cc2)c(S(=O)(=O)O)c1", "activity, negative = inhibition": "6.34% [at 11.4 µM] (inactive)"}, {"smiles": "Cc1ccc(CS(=O)(=O)CCC(=O)NCCCN2CCCC2=O)cc1", "AC50": "inactive"}, {"smiles": "O=C(NCc1ccc2c(c1)OCO2)C1CC(c2cccc(Br)c2)=NO1", "note": "(stereo not drawn)", "AC50": "0.891 µM (active)"}, {"smiles": "CCCn1c(=O)c2[nH]c(-c3ccc(OCC(=O)NCCN)cc3)nc2n(CCC)c1=O", "AC50": "inactive"}, {"smiles": "O=C(c1ccccc1)c1c[nH]c(C(=O)NCCCN2CCOCC2)c1", "AC50": "inactive"}, {"smiles": "C[C@@H](C(=O)Nc1ccc2ccccc2c1)[C@H]1C[C@]1(C)[C@H](NC(=O)c1cnccn1)c1ccccc1", "AC50": "0.1 µM (active)"}, {"smiles": "CN1CCCC1CCNC1C2CC3CC(C2)CC1C3", "note": "(stereo not drawn)", "AC50": "inactive"}, {"smiles": "FC(F)(F)c1cnc(N2CCC(=NOCc3ccc(Cl)cc3)CC2)c(Cl)c1", "AC50": "inactive"}, {"smiles": "O=C(CCCCCn1c(=S)[nH]c2cc3c(cc2c1=O)OCO3)N1CCN(C2CCCCC2)CC1", "AC50": "8.91 µM (active)"}, {"smiles": "Cc1ccccc1-n1nc2c(c1NC(=O)c1c(-c3ccccc3Cl)noc1C)CSC2", "AC50": "inactive"}, {"smiles": "CCCCC#Cc1nc(N)c2ncn([C@@H]3O[C@@H](C(=O)NCC)[C@H](O)[C@@H]3O)c2n1", "AC50": "inactive"}, {"smiles": "COc1ccc(-c2nc3cnc(Oc4cccc(Cl)c4)nc3n(C[C@H]3CCCO3)c2=O)cc1", "AC50": "inactive"}, {"smiles": "OCCN1CCN(c2nc(N3CCCCC3)nc(N3CCCCC3)n2)CC1", "AC50": "inactive"}, {"smiles": "COc1ccc([C@@H]2CNC(=O)C2)cc1OC1CCCC1", "AC50": "inactive"}, {"smiles": "CCCCCCCCCCn1c2c(c(=N)c3c1CCC3)CCC2", "AC50": "3.55 µM (active)"}, {"smiles": "NOCC(=O)O", "AC50": "inactive"}, {"smiles": "O=C1CCN(S(=O)(=O)c2ccccc2)N1", "AC50": "inactive"}, {"smiles": "CC(=O)OC[C@@H]1O[C@@H](O/N=C2/C[C@@H](O)[C@@H](O)[C@@H]3[C@@H]4C(=O)N(C(C)(C)C)C(=O)[C@H]4CC[C@H]23)[C@H](OC(C)=O)[C@H](OC(C)=O)[C@@H]1OC(C)=O", "activity, negative = inhibition": "3.1% [at 11.4 µM] (inactive)"}, {"smiles": "O=C1C(O)=C(O)C(=O)C(O)=C1O", "activity, negative = inhibition": "3.02% [at 25.6 µM] (inactive)"}, {"smiles": "CCNc1ncc2nc(-c3ccccc3)c(=O)n(Cc3cccs3)c2n1", "AC50": "inactive"}, {"smiles": "CC(NC(=O)OCc1ccccc1)C(=O)NCC1CCCO1", "note": "(stereo not drawn)", "AC50": "inactive"}, {"smiles": "C/C(=C(/CCO)SSC[C@@H]1CCCO1)N(C=O)Cc1cnc(C)nc1N", "activity, negative = inhibition": "9.85% [at 25.6 µM] (inactive)"}, {"smiles": "Nc1nc2c(ncn2COC(CO)CO)c(=O)[nH]1", "AC50": "inactive"}, {"smiles": "Nc1ncnc2c1ncn2CCCCC(=O)O", "activity, negative = inhibition": "-3.98% [at 11.4 µM] (inactive)"}, {"smiles": "Cc1nc(N2CCOCC2)nc(N2CCN(c3ccccc3)CC2)c1[N+](=O)[O-]", "AC50": "inactive"}, {"smiles": "CC(C)[C@@H]1[C@H]2CC[C@H](C2)[C@H]1N", "AC50": "inactive"}, {"smiles": "Cc1cc(C)c(C#N)c(SCc2cc3c(cc2Cl)OCO3)n1", "AC50": "8.91 µM (active)"}, {"smiles": "Cc1cccc(CNc2nc(-c3ccc4c(c3)OCO4)nc3ccccc23)c1", "AC50": "20 µM (active)"}, {"smiles": "CN(C)c1nc(NCc2ccccc2)nc(N/N=C/c2ccc(Cl)cc2Cl)n1", "AC50": "inactive"}, {"smiles": "O=c1c(-c2ccccc2)nc2cncnc2n1-c1ccccc1", "AC50": "inactive"}, {"smiles": "C#CCCCC(=O)Nc1ccccc1", "AC50": "12.6 µM (active)"}, {"smiles": "CN(C)c1nc(N)c(C(=O)N=C(N)N)nc1Cl", "AC50": "inactive"}, {"smiles": "CC(C)Cc1nc(N2CCN(C(=O)c3ccccc3)CC2)c(C#N)c2c1CCC2", "AC50": "inactive"}, {"smiles": "CC1(C)CCC(C)(C)c2cc(C(=O)Nc3ccc(C(=O)O)cc3)ccc21", "AC50": "inactive"}]}]}
